Experimental data: PubChem BioAssay (NCI)
This is part of a sample that, as a whole, favours compounds with a hit. Of some 83,000 tested, about 20% had one in any assay.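 In brief: 96-well plates, 48 h treatment, single concentration, percent growth endpoint.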 Unmarked numbers belong to inactive results. Active and inactive are the calls of the source. Rule for the calls: active = growth percent below 10; inactive = the rest.

Assays:
Assay in all cases: NCI-60 one-dose screen, 48 h (100 = growth as untreated, 0 = no growth, -100 = all killed)
RPMI-8226 leukemia = details: 10 µM
OVCAR-8 ovarian = details: 10 µM
OVCAR-5 ovarian = details: 10 µM
OVCAR-4 ovarian = details: 10 µM
SK-OV-3 ovarian = details: 10 µM
IGROV1 ovarian = details: 10 µM
OVCAR-3 ovarian = details: 10 µM
HS 578T breast = details: 10 µM
NCI/ADR-RES ovarian = details: 10 µM
BT-549 breast = details: 10 µM
MDA-MB-435 melanoma = details: 10 µM
SW-620 colon = details: 10 µM
MCF7 breast = details: 10 µM unless noted
HCT-116 colon = details: 10 µM
HCC-2998 colon = details: 10 µM
KM12 colon = details: 10 µM
T-47D breast = details: 10 µM

Row | Structure (SMILES) | growth (RPMI-8226 leukemia) | growth (OVCAR-8 ovarian) | growth (OVCAR-5 ovarian) [%] | growth (OVCAR-4 ovarian) | growth (SK-OV-3 ovarian) [%] | growth (IGROV1 ovarian) [%] | growth (OVCAR-3 ovarian) | growth (HS 578T breast) | growth (NCI/ADR-RES ovarian) | growth (BT-549 breast) [%] | growth (MDA-MB-435 melanoma) | growth (SW-620 colon) [%] | growth (MCF7 breast) [%] | growth (HCT-116 colon) [%] | growth (HCC-2998 colon) [%] | growth (KM12 colon) | growth (T-47D breast) [%]
1 | COc1ccc(-c2cc(-c3cc(-c4ccc(OC)cc4)nc(N)n3)nc(N)n2)cc1 | 99.5% | 99.1% | 93.5 | 99.6% | 106 | 109 | 107% | 96.4% | 100% | 95.2 | 97.5% | 97.5 | 91.2 | 103 | 112 | 101% | 
2 | O=C(NCCNC(=O)c1ccc(Cl)cc1Cl)c1ccc(Cl)cc1Cl | 97.8% | 94.7% | 119 | 104% | 98.7 | 100 | 111% | 107% | 97.6% | 111 | 106% |  | 102 | 104 | 100 | 105% | 99.3
3 | Cc1ccc(C)n1-c1ccsc1C(=O)NNC(=O)CCl | 84.4% | 106% | 111 | 93.5% | 95.2 | 103 | 93.2% | 92.7% | 98.5% | 70.1 | 92.1% | 108 | 78.4 | 78 |  | 104% | 
4 | CC(CN1CCCCC1)NC(=O)c1scnc1-c1ccccc1 (centres undefined) | 101% | 100% | 118 | 108% | 103 | 105 | 112% | 195% | 99.4% | 101 | 101% |  | 103 | 93.8 | 96.8 | 106% | 98.7
5 | CNC(=S)NC(C)(C)C | 93.2% | 99.8% | 121 | 113% | 105 | 105 | 124% | 104% | 105% | 89.5 | 106% | 103 |  | 102 | 115 | 106% | 
6 | CC1=CC(=O)c2ccccc2C1=O |  | 107% | 105 | 112% | 108 | 112 | 113% | 103% | 107% | 116 | 107% |  | 100 | 104 | 108 | 104% | 98.7
7 | COC(=O)Nc1nc2ccc(C(=O)c3ccc(F)cc3)cc2[nH]1 | -27.1% (active) | 6.47% (active) | 27.3 | 55.5% | 42.6 |  | -74.4% (active) | -5.44% (active) | -5.09% (active) | 32 | -60.2% (active) |  | 15.6 | 14.2 | 16.1 | -4.55% (active) | 112
8 | O=C(OCC(O)C1OC(c2ccccc2)OC(COC(=O)c2ccccc2)C1O)c1ccccc1 (centres undefined) |  | 103% | 105 | 93.2% | 108 | 103 | 118% | 116% | 107% | 110 | 102% | 109 | 91.1 | 109 | 103 | 111% | 109
9 | COc1ccccc1C1OC2=Nc3cc(C)c(C)cc3NC2C1=O (centres undefined) | 93.5% | 69% | 62.1 | -14.2% (active) | 79.6 | 88.7 | 22.4% | 39.9% | 61.2% |  | 82.5% | 73.9 | 56.8 | 39.2 | 105 | 93% | 
